Laboratory results reported in the supplement of paper PMC13380429.
Values without a mark were called inactive.

System: Vero E6 infected with SARS-CoV-2
Assay: inhibition of SARS-CoV-2 cytopathic effect; higher = more antiviral protection, active = above 15
Details: 48 h

| Compound | inhibition of SARS-CoV-2 cytopathic effect (1 nM) [%] | inhibition of SARS-CoV-2 cytopathic effect (8.33 nM) [%] | inhibition of SARS-CoV-2 cytopathic effect (100 nM) [%] | inhibition of SARS-CoV-2 cytopathic effect (833.33 nM) [%] | inhibition of SARS-CoV-2 cytopathic effect (10000 nM) |
| --- | --- | --- | --- | --- | --- |
| CCCCCCCCCCCCCCCCNc1ccc(C(=O)O)cc1 [cetaben] | 2.02 | 3.28 | 1.52 | 1.67 | -2.46% |
| CC(C)OC(=O)C(C)(C)Oc1ccc(C(=O)c2ccc(Cl)cc2)cc1 [fenofibrate] | 4.02 | 5.16 | 3.28 | -0.31 | 0.82% |
| O=C(c1cccc(Cl)c1F)N1CCN(Cc2cccc(Nc3nccs3)n2)CC1 | -0.75 | -9.29 | 0.91 | -4.51 | -1.08% |
| CO[C@@H](C)Cn1c(=O)n(C)c2cnc3ccc(-c4cncc(C(C)(C)O)c4)cc3c21 | 0.62 | 2.32 | -0.9 | -3.02 | -17.6% |
| Cc1cc(O)c(C(C)C)cc1Cl [chlorothymol] | 0.21 | 0.56 | 2.72 | 0.49 | -5.16% |
| C[C@@H]1CN(Cc2ccc(F)cc2)CCN1C(=O)COc1ccc(Cl)cc1NC(N)=O | -1.77 | -0.1 | -2 | -1.98 | -1.75% |
| Nc1nc2[nH]cnc2c(=S)[nH]1 [thioguanine] | -0.56 | -0.26 | 1.4 | 2.65 | 5.44% |
| COC(=O)c1sccc1S(=O)(=O)Nc1ccc(Nc2ccccc2)cc1OC | 2.58 | 5.94 | 2.5 | 5.14 | 8.94% |
| NC[C@H](O)c1ccc(O)c(O)c1 [norepinephrine] | 1.39 | -0.56 | -2.09 | 0.33 | -1.61% |
| CCN(CC)CCOC(=O)C(c1ccccc1)c1ccccc1 [adiphenine] | -1.11 | -0.19 | 2.09 | 1.64 | -0.25% |
| CC(C)S(=O)(=O)NC[C@H](C)c1ccc(-c2ccc(CCNS(C)(=O)=O)cc2)cc1 [mibampator] | -0.11 | -1.29 | -1.07 | 1.62 | 4.07% |
| COc1ccc(Br)cc1S(=O)(=O)NC(=O)/C=C/c1ccccc1Cc1ccc2ccccc2c1 | 1.22 | 1.19 | 1.93 | 3.35 | -0.51% |
| CC(=O)Oc1cc(C(F)(F)F)ccc1C(=O)O [triflusal] | -0.9 | -0.53 | -1.38 | 0.3 | 4.74% |
| C[C@@H]1CCC[C@H](C)N1NC(=O)c1ccc(Cl)c(S(N)(=O)=O)c1 [clopamide] | -1.53 | 2.77 | 0.22 | 5.88 | -2.61% |
| CN1CC[C@@H]2CN3CCc4cccc(c43)[C@@H]2C1 | -3.24 | -0.59 | 1.77 | -0.07 | 1.24% |
| CCCCC/C=C\C/C=C\C/C=C\C/C=C\CCCC(=O)Nc1ccc(O)cc1 | -2.34 | -1.32 | 3.11 | 0.42 | -4.16% |
| CO[C@@H](C(=O)N1Cc2[nH]nc(NC(=O)c3ccc(N4CCN(C)CC4)cc3)c2C1)c1ccccc1 [danusertib] | 2.82 | 2.41 | -1.12 | -0.08 | -3.74% |
| CN1C(C(=O)Nc2ccccn2)=C(O)c2sc(Cl)cc2S1(=O)=O [lornoxicam] | -2.9 | -0.66 | -1.36 | 0.9 | -0.69% |
| NCCCC[C@H](NC(=O)[C@@H]1CCCN1C(=O)[C@@H]1CSSC[C@H](N)C(=O)N[C@@H](Cc2ccc(O)cc2)C(=O)N[C@@H](Cc2ccccc2)C(=O)N[C@@H](CCC(N)=O)C(=O)N[C@@H](CC(N)=O)C(=O)N1)C(=O)NCC(N)=O [lypressin] | 0.07 | 1.59 | 3.33 | 1.65 | 0.67% |
| CN(C)C(=O)n1nnnc1Cc1ccc(-c2ccccc2)cc1 | -1.07 | 2.48 | 0.66 | 2.07 | 1.15% |

| Compound | inhibition of SARS-CoV-2 cytopathic effect (1 nM) [%] | inhibition of SARS-CoV-2 cytopathic effect (8.33 nM) [%] | inhibition of SARS-CoV-2 cytopathic effect (100 nM) [%] | inhibition of SARS-CoV-2 cytopathic effect (833.33 nM) [%] | inhibition of SARS-CoV-2 cytopathic effect (10000 nM) |
| --- | --- | --- | --- | --- | --- |
| Cc1c(F)cc(C(=O)NC2CC2)cc1-c1c(F)cn2c(C(C)(C)C)nnc2c1F | -1.55 | -0.6 | -3.43 | 0.89 | -0.19% |
| C[C@@H](NC(=O)[C@@H](N)Cc1ccc(O)cc1)C(=O)NCC(=O)N(C)[C@@H](Cc1ccccc1)C(=O)N[C@H](CO)CC[S+](C)[O-] (stereo not given in full) | -0.57 | -1.1 | -1.84 | -0.24 | 0.65% |
| CN1CCc2c(c3ccccc3n2Cc2ccccc2)C1 [mebhydrolin] | -0.15 | 2.44 | 1.76 | -0.47 | -1.08% |
| CCCCCC(O)CCCC(=O)O (stereo not given) | -2.76 | -6.54 | -3.55 | -1.75 | -6.15% |
| C[C@]12C=CC(=O)N[C@@H]1CC[C@@H]1[C@@H]2CC[C@]2(C)[C@@H](C(=O)Nc3cc(C(F)(F)F)ccc3C(F)(F)F)CC[C@@H]12 [dutasteride] | -4.2 | -3.31 | 1.66 | -2.35 | -7.18% |
| CNC(=N)NCCC[C@H](N)C(=O)O [targinine] | -1.27 | 4.65 | 8.19 | 0.16 | 3.97% |
| COc1ccc2nc(NC(=O)Nc3ccccc3)sc2c1 [frentizole] | -3.36 | 0.96 | -1.31 | -1.35 | 1.78% |
| Nc1cc(F)ccc1NC(=O)/C=C/c1cnn(C/C=C/c2ccccc2)c1 | -1.39 | 1.78 | 0.89 | -2.26 | -1.9% |
| CC(=O)OCC(=O)[C@@]12OC3(CCCC3)O[C@@H]1C[C@H]1[C@@H]3CCC4=CC(=O)C=C[C@]4(C)[C@@]3(F)[C@@H](O)C[C@@]12C [amcinonide] | -1.51 | -0.7 | -1.46 | -0.87 | -3.21% |
| N=C(NCCC[C@H](N)C(=O)O)N[N+](=O)[O-] [NG-nitro-arginine] | 4.03 | -0.95 | -0.93 | 0.27 | -0.46% |
| O=C(O)c1c(Sc2ccccc2)c2cc(Cl)ccc2n1Cc1ccc(Cl)cc1 | 1.19 | -0.87 | -0.5 | 3.75 | 1.7% |
| CC(C(=O)O)c1cccc(Oc2ccccc2)c1 (stereo not given) [fenoprofen] | -0.67 | -2.89 | 0.97 | -1.9 | -3.01% |
| CC(C)=CCC[C@](C)(O)[C@@H]1CC=C(C)CC1 [levomenol] | 0.81 | 4.97 | 5.57 | 3.97 | 0.76% |
| CCOC(=O)C1=CCCC[C@H]1S(=O)(=O)Nc1ccc(F)cc1Cl [resatorvid] | 1.61 | 1.54 | 3.21 | 0.29 | -0.49% |
| C#C[C@]1(O)CC[C@H]2[C@@H]3CCc4cc(OC5CCCC5)ccc4[C@H]3CC[C@@]21C [quinestrol] | -2.85 | -1.33 | -0.65 | 0.63 | 15.7% (active) |
| C/C=C(/C(=C/C)c1ccc(O)cc1)c1ccc(O)cc1 [dienestrol] | 2 | -0.9 | -0.85 | 0.84 | 1.6% |
| COc1ccc2nc3ccc(Cl)cc3c(SCCCN)c2c1 | 0.89 | 1 | 0.27 | 0.79 | 2.63% |
| COC(=O)N1CCN(Cc2cccc(NC(=O)Nc3ccc(C)nc3)c2F)CC1 [omecamtiv-mecarbil] | -0.03 | 0.93 | -0.98 | 0.86 | 3.03% |
| CCCCCCCCCCCCCCCC=O [1-hexadecanal] | 0.5 | 2.85 | -0.54 | -0.08 | 1.56% |
| CC#C[C@]1(O)CC[C@H]2[C@@H]3CCC4=CC(=O)CCC4=C3[C@@H](c3ccc(N(C)C)cc3)C[C@@]21C [mifepristone] | -1.56 | 0.62 | 3.53 | -4.55 | 8.14% |
